In all, about 33,000 sequences were measured (“E-score (-0.5 to 0.5)”: median about -0.013, highest 2% from about 0.3 on). For the sample, the highest values were picked, then their nearest neighbours and some sequences at random.
Each sequence was assayed against T1, Msn1 (UniProt P22148) (assay: PBM E-score (8-mer binding enrichment) (E-score (-0.5 to 0.5)); higher = stronger / more preferred TF binding). Settings: protein concentration: 200 nM; construct: GST-full length.
T1 sequence: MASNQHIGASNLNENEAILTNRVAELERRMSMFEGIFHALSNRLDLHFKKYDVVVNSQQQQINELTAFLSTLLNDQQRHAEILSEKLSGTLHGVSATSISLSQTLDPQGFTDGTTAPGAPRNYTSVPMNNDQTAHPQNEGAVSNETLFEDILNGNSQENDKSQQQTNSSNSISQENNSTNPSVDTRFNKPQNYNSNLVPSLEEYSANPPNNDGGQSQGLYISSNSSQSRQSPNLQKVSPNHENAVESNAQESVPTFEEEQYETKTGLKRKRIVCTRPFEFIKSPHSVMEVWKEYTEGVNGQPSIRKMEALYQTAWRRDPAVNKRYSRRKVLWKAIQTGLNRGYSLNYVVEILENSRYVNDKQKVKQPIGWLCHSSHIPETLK
How it was run: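 Each ungapped eight-base word and its reverse complement, pooled, received an E-score from the Universal PBM Analysis Suite. Underlying scans, normalised with masliner, recorded fluorescent anti-GST bound to GST-tagged yeast transcription factors. These were applied at about 100-200 nM to universal all-10-mer Agilent arrays double-stranded by primer extension.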

Row | Sequence | PBM E-score
1 | ACAAATGG | 0.345
2 | ATAGGCCA | -0.0607
3 | CATTGCGA | -0.0316
4 | AGTCTAAA | 0.0711
5 | GGTCACAA | -0.0198
6 | AGGACTTC | 0.243
7 | CGACACGA | 0.274
8 | GATTTGCA | 0.0983
9 | ACGGACCA | 0.0706
10 | CTGGGACA | 0.444
11 | GATCAGAC | -0.195
12 | CCCAGCAC | -0.148
13 | CCATATTA | 0.21
14 | ATTGTCGA | 0.144
15 | AACATGTC | 0.401
16 | TCCGGAGA | 0.0632
17 | AGAAAACA | 0.108
18 | GAACATCC | 0.162
19 | GAGACGAA | -0.0182
20 | TGCGGAAA | 0.0764
21 | AGGGGCAG | -0.13
22 | GAAAAGGC | -0.0462
23 | ATGGACCC | -0.0808
24 | AATTAGTA | 0.211
25 | GCTCTCAC | -0.29

Row | Sequence | PBM E-score
26 | CGGTTAGA | -0.22
27 | TTACATAA | 0.0155
28 | CAATGTAG | -0.109
29 | AAGCCGCA | -0.0983
30 | ACCGAGAA | 0.149
31 | ACCCGAAG | -0.0262
32 | CGCGGACA | 0.329
33 | CCACTGGA | -0.216
34 | AAAGTCCA | 0.378
35 | ACATGTCT | 0.436
36 | TGAGACAA | 0.397
37 | AGAACTGA | 0.0524
38 | CTGAGCTC | 0.0318
39 | TTTACAAA | 0.12
40 | GTGTCAAA | 0.096
41 | ACCTAAGG | -0.14
42 | TGTACCAA | 0.328
43 | AGGACAAG | 0.472
44 | ACCTCCTG | -0.169
45 | CTGTCCGA | 0.275
46 | GCCCGTTA | -0.266
47 | AGGGGACT | -0.151
48 | AGACATAC | 0.327
49 | AGGCAAAA | 0.163
50 | ATATGTAA | 0.131

Row | Sequence | PBM E-score
51 | CTACACGC | -0.145
52 | GTCCTAAA | 0.365
53 | GGGGCTGA | -0.148
54 | AGAGTCCG | 0.0522
55 | ACGGACAG | 0.175
56 | GTCAGACA | 0.323
57 | TACCCGTA | -0.0437
58 | AGTAGGCA | -0.07
59 | CTTCGGTA | -0.0133
60 | GCAGAGCC | -0.149
61 | CCAACGGA | -0.08
62 | CACGACAA | 0.256
63 | GCCGACAA | 0.117
64 | TACCCGCA | -0.0605
65 | CTCCGAGA | 0.152
66 | AACATGTT | -0.0343
67 | AGTACTAA | 0.121
68 | ATGTACGA | 0.215
69 | GGGCCTAA | -0.0118
70 | GTGTCTCA | 0.286
71 | ACAAATCC | 0.265
72 | TAGGACAA | 0.491
73 | ACGAGGAC | 0.324
74 | CCCGGACC | -0.11
75 | CGGACCAG | -0.125

Row | Sequence | PBM E-score
76 | CCTACCAA | 0.133
77 | CACAATTA | 0.128
78 | CGCCAAGA | -0.142
79 | GACAAAAA | 0.466
80 | ATGGGACC | 0.00395
81 | CTTTGCTA | -0.0573
82 | CGTGTACA | 0.277
83 | GGGACCAA | -0.0643
84 | ATATTGTC | 0.427
85 | ATACAGCA | 0.103
86 | ACATTTTC | 0.337
87 | GAGAAACC | -0.0447
88 | ACTCCCTC | -0.312
89 | CCAAAAAC | 0.0933
90 | ATTCGTCG | 0.0922
91 | GAAGTCCA | 0.212
92 | ATACAAAG | 0.254
93 | AGACACGA | 0.158
94 | CAAGATGG | -0.0978
95 | CCACTTAC | -0.133
96 | CCATTTAC | 0.0112
97 | GCCGTCGC | -0.0331
98 | AGACAAAT | 0.482
99 | ACAAATAG | 0.322
100 | AAAAGACC | 0.00338

Row | Sequence | PBM E-score
101 | AAGCTGGT | -0.026
102 | ATCACAAT | -0.035
103 | GTTACAAA | 0.158
104 | CCACATTA | -0.107
105 | GTGCAACA | -0.164
106 | AACATTGC | -0.162
107 | GAATGACC | 0.201
108 | ACAAATGA | 0.317
109 | AATATTGT | 0.35
110 | CACTGGGA | 0.131
111 | GGGGGAAC | -0.456
112 | CTAGCTCA | -0.0294
113 | GACATTAA | 0.431
114 | GGATGTCA | 0.305
115 | AGGTCGCG | 0.0713
116 | AAGACTAT | -0.0507
117 | GTAGACAC | 0.0944
118 | ATTACGCG | -0.059
119 | CAGAATAC | 0.0673
120 | GGTGCGGA | -0.047
121 | CCCAACGC | 0.0471
122 | ATTATGTC | 0.367
123 | AGAATGTC | 0.459
124 | AATACTCT | 0.0619
125 | AGATTTTC | 0.0741

Row | Sequence | PBM E-score
126 | TGAATGAA | 0.0496
127 | CTAACTTA | 0.227
128 | AAGCAAGT | 0.00084
129 | AAATGTCT | 0.486
130 | CTTTATAA | 0.177
131 | ATAAAGTG | 0.154
132 | AAGACATG | 0.337
133 | AGTATGTC | 0.353
134 | CGAGGACA | 0.453
135 | CGCTCTGC | -0.112
136 | CGGACGGA | -0.00604
137 | CATTGGGG | -0.125
138 | CGATGTCC | 0.436
139 | ATGACATG | 0.361
140 | GAGGGTAA | -0.114
141 | ATGGACGA | 0.273
142 | ATTTCCAC | 0.106
143 | TAGGCAAA | 0.0155
144 | CGTTCGCC | -0.0525
145 | ACTGTCCC | 0.127
146 | ACAAAGGT | 0.218
147 | ATTTCCTG | 0.206
148 | ACAAATAA | 0.307
149 | ACTGGACT | 0.105
150 | ACGACATC | 0.163

Row | Sequence | PBM E-score
151 | TAATGACA | 0.307
152 | AGATGTCC | 0.477
153 | ATAGGGCC | -0.158
154 | ATAAAGCC | -0.151
155 | ATGTCCTG | 0.487
156 | GACATTTA | 0.474
157 | ATAGTGGA | 0.0789
158 | CCAGGACG | 0.109
159 | GTGTCCTA | 0.468
160 | TTAGATAA | 0.0312
161 | GTAGGACA | 0.479
162 | CATCAGAA | 0.00838
163 | ATTTGACG | 0.15
164 | ATTGGAAG | -0.0559
165 | ACCGCCAG | -0.04
166 | TATTGTCA | 0.282
167 | GCACCGAA | 0.0642
168 | ATCACAGC | 0.053
169 | GAACCGCA | 0.0554
170 | AGAACAAT | 0.0106
171 | AATAATAG | -0.0638
172 | CAACCAGC | -0.114

— the supplement of paper PMC3334620
